PubChem BioAssay (NCATS)
“And” between values parts separate entries of the source, which are not always exact repeats. Equal values may be shown once. Inconclusive results are not listed. Some compounds were tested as several samples or in several runs, with calls that do not always agree. The source made the active and inactive calls. Unless noted, calls follow the shape of the dose curve; as a rule, active = well fitted curve in the direction sought with a large enough effect; inconclusive = small, poorly fitted or top-dose-only effect, or another doubt; inactive = no such curve, though single readings can be large; an effect the other way counts as inactive or inconclusive.

Columns and labels:
[1] = Natriuretic polypeptide receptor (hNpr1) antagonism - Pilot counterscreen GloSensor control cell line (AID 1347045; calls by dose curve; also: potency is read from the fitted curve at half-maximal effect); conditions: HEK293 cGMP GloSensor cells, SNP-stimulated luminescence, 20 min; series mostly up to 38.3 µM
Method in brief: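 Luminescence was read before and 20 min after adding 50 uM SNP, which stimulates soluble guanylyl cyclase. The HEK293 cells expressing the GloSensor cGMP sensor had been preloaded with 2% reagent for 2 h and treated with compound.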

[2] = target: Atrial natriuretic peptide receptor 2 (Homo sapiens) (UniProt P20594); assay: Natriuretic polypeptide receptor (hNpr2) antagonism - Pilot subtype selectivity assay (AID 1347050; calls by dose curve; also: potency is read from the fitted curve at half-maximal effect); conditions: NPR2-expressing cells, cGMP antagonist-mode read-out; series mostly up to 38.3 µM
Method in brief: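 Pilot selectivity screen against hNpr2: HEK293 cGMP-sensor cells are treated with LOPAC1280 compounds, then with hNppC peptide at 1 nM final. The cGMP-driven luminescence change over 20 min at room temperature is the read-out.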

[3] = target: T1, Tyrosine-protein phosphatase non-receptor type substrate 1 (Homo sapiens) + Leukocyte surface antigen CD47 (Homo sapiens) (UniProt P78324+Q08722); assay: CD47-SIRPalpha protein protein interaction - LANCE assay qHTS validation (AID 1347057; active = well fitted curve in the direction sought with a large enough effect in the signal ratio, with a control signal flat, not every such curve was filed as active; the % refers to the signal ratio); conditions: Recombinant CD47-His / biotin-SIRPalpha, TR-FRET ratio; series mostly up to 38.3 µM
Method in brief: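 First, His-tagged CD47 and Eu-labelled anti-His antibody met the compound for 30 min; next, site-specifically biotinylated SIRPalpha was added for 30 min; finally streptavidin-APC was added before reading the TR-FRET ratio.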

[4] = target: T1, Tyrosine-protein phosphatase non-receptor type substrate 1 (Homo sapiens) + Leukocyte surface antigen CD47 (Homo sapiens); assay: CD47-SIRPalpha protein protein interaction - HTRF assay qHTS validation (AID 1347058; active = well fitted curve in the direction sought with a large enough effect in the signal ratio, not every such curve was filed as active; the % refers to the signal ratio;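 also: recombinant soluble extracellular CD47 with His tag and biotinylated SIRPalpha domains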); conditions: TR-FRET HTRF CD47-His / biotin-SIRPalpha binding, ratio 665/615; series mostly up to 38.3 µM
Method in brief: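 TR-FRET read (Ch1/Ch2 ratio) of soluble extracellular CD47 and Avi-biotinylated SIRPalpha domains in PBS pH 7.4 with 0.05% IGEPAL; 7-point compound titration. Sequential 30 min room-temperature steps; non-biotinylated SIRPalpha as control inhibitor.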

[5] = target: Parathyroid hormone/parathyroid hormone-related peptide receptor (Homo sapiens) (UniProt Q03431); assay: qHTS for PTHR1 Agonists: Optimization Screen against the NCGC LOPAC library (AID 1347079); conditions: HEK293 GP2 PTHR1 GloSensor cAMP luminescence, 1 h; series mostly up to 57.1 µM;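 also: GloSensor cAMP luminescence in HEK-293 GP2 cells expressing human PTHR1 with IBMX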
Method in brief: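 Agonist readout: GloSensor cAMP luminescence, read after 15 min at room temperature. HEK-293-derived GP2 line carries PTHR1; compounds tested as a titration for 1 hr at 37C in presence of IBMX. M-PTH (1-15) served as control.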

[6] = qHTS of pediatric cancer cell lines to identify multiple opportunities for drug repurposing: Primary screen for TC32 cells (AID 1347089); conditions: TC32 Ewing sarcoma viability, CellTiter-Glo luminescence, 48 h; series mostly up to 45.8 µM; also: nearly all actives have a fitted effect of over 60% in size
Method in brief: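 In the primary qHTS, MIPE compounds were tested at 11 concentrations (0.78 nM to 46 µM) and NPC compounds at 8 (0.59 nM to 46 µM) on TC32 cells for 48 h. CellTiter-Glo luminescence gave viability.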

[7] = qHTS of pediatric cancer cell lines to identify multiple opportunities for drug repurposing: Primary screen for DAOY cells (AID 1347090); conditions: DAOY medulloblastoma viability, CellTiter-Glo luminescence, 48 h; series mostly up to 46 µM; also: nearly all actives have a fitted effect of over 55% in size; also: potency is read from the fitted curve at half-maximal effect
Method in brief: (§1)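 Cell viability, CellTiter-Glo luminescence; 500-1,000 cells/well, 8- or 11-point titration, 48 h compound exposure at 37 degrees C, 5% CO2. Controls: DMSO neutral, bortezomib 2.3 µM final as positive.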

[8] = qHTS of pediatric cancer cell lines to identify multiple opportunities for drug repurposing: Primary screen for SJ-GBM2 cells (AID 1347091); conditions: SJ-GBM2 viability, CellTiter-Glo luminescence, 48 h; series mostly up to 46 µM; also: potency is read from the fitted curve at half-maximal effect
Method in brief: as §1

[9] = qHTS of pediatric cancer cell lines to identify multiple opportunities for drug repurposing: Primary screen for SK-N-MC cells (AID 1347093); conditions: SK-N-MC viability, CellTiter-Glo luminescence, 48 h; series mostly up to 46 µM; also: potency is read from the fitted curve at half-maximal effect
Method in brief: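 Metabolically active cells were quantified by ATP-dependent luminescence (CellTiter-Glo, 15 min at room temperature) following 48 h treatment. Cells had been plated at 500-1,000 per well and settled for 5 h beforehand.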

[10] = qHTS of pediatric cancer cell lines to identify multiple opportunities for drug repurposing: Primary screen for NB-EBc1 cells (AID 1347095); conditions: NB-EBc1 neuroblastoma viability, CellTiter-Glo luminescence, 48 h; series mostly up to 46 µM; also: potency is read from the fitted curve at half-maximal effect
Method in brief: (§2)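 Following a 5-hour attachment period, cells at 500-1,000/well received compounds and were cultured for 48 hours. CellTiter-Glo was added and luminescence read to estimate viable, metabolically active cells.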

[11] = qHTS of pediatric cancer cell lines to identify multiple opportunities for drug repurposing: Primary screen for U-2 OS cells (AID 1347096); conditions: U-2 OS viability, CellTiter-Glo luminescence, 48 h; series mostly up to 46 µM; also: nearly all actives have a fitted effect of over 50% in size
Method in brief: (§3)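 Cells (500-1,000/well) rested 5 h, then received compounds for 48 h; metabolically active cells were measured by CellTiter-Glo luminescence. Final concentrations spanned up to 46 µM (MIPE, 11-point) or 0.59 nM-46 µM (NPC, 8-point) in primary screens, 11-point in follow-ups.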

[12] = qHTS of pediatric cancer cell lines to identify multiple opportunities for drug repurposing: Primary screen for Saos-2 cells (AID 1347097); conditions: Saos-2 viability, CellTiter-Glo ATP luminescence, 48 h; series mostly up to 46 µM; also: nearly all actives have a fitted effect of over 40% in size; also: potency is read from the fitted curve at half-maximal effect
Method in brief: as §2

[13] = NS1 protein of Zika virus - qHTS assay to identify small molecule inhibitors in human HEK 293 cells (AID 1347053); conditions: HEK293 ZIKV MR766 infection, NS1 TR-FRET, 24 h; series mostly up to 46.1 µM; also: nearly all actives have a fitted effect of over 55% in size; also: potency is read from the fitted curve at half-maximal effect
Method in brief: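 HEK 293 cells pretreated with compound for 1 h, then infected with ZIKV MR766 (MOI 0.5) for 24 h at 37 C. NS1 detected by TR-FRET with two anti-NS1 antibodies; normalized to uninfected (0%) and infected (100%) wells.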

[14] = target: T1, Tyrosine-protein phosphatase non-receptor type substrate 1 (Homo sapiens) + Leukocyte surface antigen CD47 (Homo sapiens); assay: CD47-SIRPalpha protein protein interaction - Alpha assay qHTS validation (AID 1347059); conditions: AlphaScreen CD47-His/biotin-SIRPalpha binding, LOPAC; series mostly up to 38.3 µM;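 also: bead proximity luminescence from CD47 binding SIRPalpha after compound preincubation with SIRPalpha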; also: potency is read from the fitted curve at half-maximal effect
Method in brief: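 Binding is measured by AlphaScreen proximity: Ni-NTA acceptor beads capture His-CD47, streptavidin donor beads capture biotin-SIRPalpha. Each of three additions (SIRPalpha with compound, CD47, beads) incubates 30 min at room temperature protected from light.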

[15] = qHTS of pediatric cancer cell lines to identify multiple opportunities for drug repurposing: Primary screen for A673 cells (AID 1347092); conditions: A673 Ewing sarcoma viability, CellTiter-Glo ATP luminescence, 48 h; series mostly up to 46 µM; also: nearly all actives have a fitted effect of over 45% in size; also: potency is read from the fitted curve at half-maximal effect
Method in brief: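 48 h compound exposure, A673, 500-1,000 cells/well, 37 degrees C/5% CO2. MIPE: 11-point, 0.78 nM-46 µM; NPC: 8-point, 0.59 nM-46 µM (final). Readout CellTiter-Glo luminescence after 15 min RT.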

[16] = qHTS of pediatric cancer cell lines to identify multiple opportunities for drug repurposing: Primary screen for BT-37 cells (AID 1347094); conditions: BT-37 viability, CellTiter-Glo luminescence, 48 h; series mostly up to 57.3 µM; also: potency is read from the fitted curve at half-maximal effect
Method in brief: as §2

[17] = qHTS of pediatric cancer cell lines to identify multiple opportunities for drug repurposing: Primary screen for SK-N-SH cells (AID 1347098); conditions: SK-N-SH viability, CellTiter-Glo luminescence, 48 h; series mostly up to 57 µM; also: nearly all actives have a fitted effect of over 65% in size; also: potency is read from the fitted curve at half-maximal effect
Method in brief: as §3

[18] = qHTS of pediatric cancer cell lines to identify multiple opportunities for drug repurposing: Primary screen for NB1643 cells (AID 1347099); conditions: NB1643 neuroblastoma viability, CellTiter-Glo luminescence, 48 h; series mostly up to 46 µM; also: nearly all actives have a fitted effect of over 50% in size; also: potency is read from the fitted curve at half-maximal effect
Method in brief: as §2

[19] = qHTS of pediatric cancer cell lines to identify multiple opportunities for drug repurposing: Primary screen for LAN-5 cells (AID 1347100); conditions: LAN-5 neuroblastoma viability, CellTiter-Glo luminescence, 48 h; series mostly up to 46 µM; also: potency is read from the fitted curve at half-maximal effect
Method in brief: as §3

Measured: Potency

Chain of Parathyroid hormone/parathyroid hormone-related peptide receptor (Homo sapiens) (Q03431 whole entry, looked up): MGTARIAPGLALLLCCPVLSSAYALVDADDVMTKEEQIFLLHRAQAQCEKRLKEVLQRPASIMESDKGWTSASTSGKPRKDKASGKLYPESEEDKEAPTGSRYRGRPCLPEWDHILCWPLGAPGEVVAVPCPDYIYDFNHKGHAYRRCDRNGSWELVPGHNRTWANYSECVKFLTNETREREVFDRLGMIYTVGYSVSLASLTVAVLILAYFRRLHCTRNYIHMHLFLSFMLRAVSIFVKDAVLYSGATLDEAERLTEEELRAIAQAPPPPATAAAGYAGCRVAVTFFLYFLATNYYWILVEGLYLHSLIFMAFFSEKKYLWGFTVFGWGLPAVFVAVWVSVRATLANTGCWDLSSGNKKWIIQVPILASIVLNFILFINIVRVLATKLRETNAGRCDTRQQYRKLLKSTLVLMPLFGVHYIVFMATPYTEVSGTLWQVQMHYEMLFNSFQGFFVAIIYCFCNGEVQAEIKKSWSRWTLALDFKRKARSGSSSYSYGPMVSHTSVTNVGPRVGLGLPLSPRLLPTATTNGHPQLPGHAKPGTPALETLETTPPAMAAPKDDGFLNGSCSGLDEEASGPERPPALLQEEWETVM
Chain of Atrial natriuretic peptide receptor 2 (Homo sapiens) (P20594 whole entry, looked up): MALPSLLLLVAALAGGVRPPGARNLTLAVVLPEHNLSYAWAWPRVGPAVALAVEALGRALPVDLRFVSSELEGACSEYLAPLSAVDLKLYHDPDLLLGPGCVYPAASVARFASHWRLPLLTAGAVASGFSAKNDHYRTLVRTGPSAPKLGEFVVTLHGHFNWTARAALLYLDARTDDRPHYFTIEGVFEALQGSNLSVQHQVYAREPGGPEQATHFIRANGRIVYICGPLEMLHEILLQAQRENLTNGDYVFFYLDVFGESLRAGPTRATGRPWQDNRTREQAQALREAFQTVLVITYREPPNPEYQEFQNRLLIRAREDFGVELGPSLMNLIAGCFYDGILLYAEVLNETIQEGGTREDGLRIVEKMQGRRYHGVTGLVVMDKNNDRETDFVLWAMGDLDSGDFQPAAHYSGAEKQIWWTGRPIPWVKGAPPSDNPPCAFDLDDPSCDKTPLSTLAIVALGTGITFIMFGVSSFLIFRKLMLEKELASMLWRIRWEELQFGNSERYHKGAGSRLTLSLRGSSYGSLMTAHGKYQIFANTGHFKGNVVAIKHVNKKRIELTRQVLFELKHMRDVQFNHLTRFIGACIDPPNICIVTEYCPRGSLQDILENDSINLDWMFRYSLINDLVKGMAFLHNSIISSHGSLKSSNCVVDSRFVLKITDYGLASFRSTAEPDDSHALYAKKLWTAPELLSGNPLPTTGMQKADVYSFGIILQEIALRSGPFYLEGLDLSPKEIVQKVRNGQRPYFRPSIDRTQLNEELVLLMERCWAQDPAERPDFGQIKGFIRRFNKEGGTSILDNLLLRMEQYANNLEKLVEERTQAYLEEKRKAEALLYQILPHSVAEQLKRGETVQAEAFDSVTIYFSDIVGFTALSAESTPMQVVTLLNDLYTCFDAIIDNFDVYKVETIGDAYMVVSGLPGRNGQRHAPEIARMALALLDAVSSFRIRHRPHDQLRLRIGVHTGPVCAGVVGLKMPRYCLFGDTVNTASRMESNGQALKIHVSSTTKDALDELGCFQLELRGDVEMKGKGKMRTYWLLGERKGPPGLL
T1 sequence (P78324 whole entry, looked up): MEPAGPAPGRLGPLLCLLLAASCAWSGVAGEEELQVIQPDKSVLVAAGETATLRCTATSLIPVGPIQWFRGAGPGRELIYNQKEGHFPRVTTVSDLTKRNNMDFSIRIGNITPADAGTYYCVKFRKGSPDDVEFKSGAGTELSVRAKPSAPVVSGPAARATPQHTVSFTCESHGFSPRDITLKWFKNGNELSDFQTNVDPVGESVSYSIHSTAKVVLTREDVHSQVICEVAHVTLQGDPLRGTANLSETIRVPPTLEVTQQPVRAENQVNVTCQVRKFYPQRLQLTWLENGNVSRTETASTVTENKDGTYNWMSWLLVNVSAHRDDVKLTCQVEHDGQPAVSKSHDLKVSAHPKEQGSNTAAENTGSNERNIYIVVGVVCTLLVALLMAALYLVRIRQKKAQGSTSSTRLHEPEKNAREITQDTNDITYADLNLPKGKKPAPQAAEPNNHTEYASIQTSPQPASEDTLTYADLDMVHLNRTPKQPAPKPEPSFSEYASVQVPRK
T1 sequence (Q08722 whole entry, looked up): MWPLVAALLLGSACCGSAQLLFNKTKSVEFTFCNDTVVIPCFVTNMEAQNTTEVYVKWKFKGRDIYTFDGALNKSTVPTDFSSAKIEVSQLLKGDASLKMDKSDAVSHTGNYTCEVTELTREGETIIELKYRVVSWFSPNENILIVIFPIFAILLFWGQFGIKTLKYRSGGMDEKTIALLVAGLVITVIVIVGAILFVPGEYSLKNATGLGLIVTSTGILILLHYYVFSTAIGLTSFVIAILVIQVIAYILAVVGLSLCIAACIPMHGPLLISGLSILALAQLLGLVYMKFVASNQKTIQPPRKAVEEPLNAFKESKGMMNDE

O=c1c(-c2ccc(O)cc2)coc2cc(O)cc(O)c12
active: [10] 23.7 µM
not listed: [13] | [14] | [15] | [16] | [17] | [18] | [19]
inactive: all other assays above

NC(CO)C(=O)NNCc1ccc(O)c(O)c1O (centres undefined)
active: [14] 13.1 µM | [15] 23.5 µM
not listed: [3] | [4] | [7] | [18] | [19]
inactive: all other assays above

CCOC(=O)c1ncn2c1CN(C)C(=O)c1cc(F)ccc1-2
not listed: [5] | [13]
inactive: all other assays above

Cc1cc(C(C)(C)C)c(O)c(C)c1CC1=NCCN1
not listed: [5] | [7] | [9] | [10] | [13] | [14]
inactive: all other assays above

O=C1N(c2ccccc2)c2ccccc2C1(Cc1ccncc1)Cc1ccncc1
not listed: [2] | [18]
inactive: all other assays above

NCCS(=O)(=O)O
not listed: [7] | [11] | [14] | [18]
inactive: all other assays above

CCCCc1oc2ccccc2c1C(=O)c1cc(I)c(OCCN(CC)CC)c(I)c1
29.6 µM (active) and inactive: [13]
inactive: [1] | [2] | [3] | [4] | [5] | [6]
active: [7] 5.9 µM | [8] 8.33 µM | [15] 4.69 µM and 26.6 µM | [9] 1.18 µM and 13.3 µM | [16] 30.9 µM | [12] 18.7 µM and 26.6 µM | [17] 8.57 µM and 21.7 µM | [19] 1.48 µM

CNCCCC12CCC(c3ccccc31)c1ccccc12
active: [15] 21.1 µM and 23.5 µM | [9] 23.5 µM | [12] 26.4 µM | [17] 13.7 µM
not listed: [7] | [8] | [11] | [13] | [16] | [18]
inactive: all other assays above

Cc1cc(C(C)(C)C)cc(C)c1CC1=NCCN1
not listed: [9] | [14] | [18]
inactive: all other assays above

O=C(c1ccc(OCCN2CCCCC2)cc1)c1c(-c2ccc(O)cc2)sc2cc(O)ccc12
active: [8] 9.44 µM and 18.7 µM | [15] 10.6 µM and 18.7 µM | [9] 18.8 µM | [12] 14.8 µM | [17] 13.7 µM | [19] 15 µM
inactive: [1] | [2] | [3] | [6] | [11]

O=C(c1ccc(F)cc1)C1CCN(CCn2c(=O)[nH]c3ccccc3c2=O)CC1
not listed: [7] | [11] | [14]
inactive: all other assays above

COc1ccc2[nH]cc(CCNC(C)=O)c2c1
not listed: [5] | [9] | [10]
inactive: all other assays above

C[C@H]1c2cccc(O)c2C(O)=C2C(=O)[C@]3(O)C(O)=C(C(N)=O)C(=O)[C@@H](N(C)C)[C@@H]3[C@@H](O)[C@@H]21
not listed: [7] | [10] | [11] | [13] | [14] | [15] | [16]
inactive: all other assays above

Nc1nc2c(ncn2COC(CO)CO)c(=O)[nH]1
not listed: [7] | [8] | [9] | [12] | [14] | [15] | [16]
inactive: all other assays above

O=C(Nc1ccc([N+](=O)[O-])cc1Cl)c1cc(Cl)ccc1O
active: [1] 0.464 µM | [2] 1.31 µM | [7] 1.46 µM and 1.18 µM | [8] 1.3 µM and 743 nM | [15] 4.69 µM | [9] 1.3 µM and 833 nM | [16] 1.69 µM and 1.37 µM | [10] 4.11 µM and 743 nM | [12] 2.31 µM and 1.18 µM | [19] 1.3 µM and 935 nM
inactive: [3] | [4] | [6]
inactive and 1.48 µM (active): [13]

CN(C)CCOC(c1ccccc1)c1ccccc1
inactive: [1] | [2] | [3] | [4] | [8] | [15] | [16] | [12] | [17] | [19]

NC(=O)NO
not listed: [6] | [8] | [9] | [10] | [12] | [15] | [16]
inactive: all other assays above

COc1nc(C)nc(Cl)c1NC1=NCCN1
not listed: [7] | [10] | [13] | [18]
inactive: all other assays above

CN(C)C(=O)C(CCN1CCC(O)(c2ccc(Cl)cc2)CC1)(c1ccccc1)c1ccccc1
active: [1] 26.1 µM | [15] 18.7 µM | [9] 18.7 µM | [16] 24.3 µM | [17] 24.1 µM and 15.4 µM | [18] 26.6 µM | [19] 18.7 µM
inactive: [13] | [3] | [4] | [14] | [5] | [11] | [12]
